Experimental data as given in PubChem BioAssay AID1159580 (chemical genetic matrix, 2015).
Out of some 5,500 compounds screened, about 2,000 (36%) were called active. Inconclusive results (about 18%) are left out. No stated cut-off is given here; in the data, active means normalized growth mostly below about 0.91 (no sharp cut-off); inconclusive means no clear call, values can overlap the other calls; inactive means mostly above about 0.92. The list shows a part of the results.

Experiment: chemical genetic growth profiling, strain panel (AID 1159580);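 further: tested at 20 µM; growth read once vehicle control cultures reached saturation at 30 °C; 1 = growth at the plate median or of vehicle wells; lower values mean less growth of the strain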
Conditions: growth OD

Measured: normalized growth

CCC(C)C(=O)c1c(O)c(C)c2oc3c(C)c(O)c(C(=O)C(C)CC)c(O)c3c2c1O (stereo not drawn)
active: S. cerevisiae deletion strains, locus YDL185W, strain tfp1, active compounds read low 0.895 | S. cerevisiae deletion strains, locus YDR137W, strain rgp1, active compounds read low 0.813 | S. cerevisiae deletion strains, locus YGL086W, strain mad1, active compounds read low 1.12 [resistant] | S. cerevisiae deletion strains, locus YJL187C, strain SWE1 (second series), active compounds read low 0.767 | S. cerevisiae deletion strains, locus YKL085W, strain MDH1 (second series), active compounds read low 1.11 [resistant] | S. cerevisiae deletion strains, locus YKL085W, strain MDH1, active compounds read low 1.11 [resistant] | S. cerevisiae deletion strains, locus YLR039C, strain RIC1, active compounds read low 0.674 | S. cerevisiae deletion strains, locus YLR058C, strain SHM2, active compounds read low 0.866
inactive: S. cerevisiae deletion strains, locus YAL021C, strain ccr4, active compounds read low 0.972 | S. cerevisiae deletion strains, locus YAL026C, strain drs2, active compounds read low 0.982 | S. cerevisiae deletion strains, locus YAL030W, strain snc1, active compounds read low 0.983 | S. cerevisiae deletion strains, locus YBL061C, strain skt5, active compounds read low 0.98 | S. cerevisiae deletion strains, locus YBR009C, strain hhf1, active compounds read low 0.977 | S. cerevisiae deletion strains, locus YBR021W, strain FUR4, active compounds read low 1.05 | S. cerevisiae deletion strains, locus YBR023C, strain chs3, active compounds read low 0.971 | S. cerevisiae deletion strains, locus YBR171W, strain sec66, active compounds read low 0.995 | S. cerevisiae deletion strains, locus YBR229C, strain ROT2, active compounds read low 0.996 | S. cerevisiae deletion strains, locus YBR231C, strain swc5, active compounds read low 0.925 | S. cerevisiae deletion strains, locus YBR279W, strain paf1, active compounds read low 0.988 | S. cerevisiae deletion strains, locus YCL011C, strain gbp2, active compounds read low 0.98 | S. cerevisiae deletion strains, locus YCL016C, strain dcc1, active compounds read low 0.973 | S. cerevisiae deletion strains, locus YCL029C, strain bik1, active compounds read low 0.943 | S. cerevisiae deletion strains, locus YCL069W, strain vba3, active compounds read low 1 | S. cerevisiae deletion strains, locus YCR088W, strain abp1, active compounds read low 0.997 | S. cerevisiae deletion strains, locus YDL005C, strain med2, active compounds read low 0.979 | S. cerevisiae deletion strains, locus YDL035C, strain GPR1, active compounds read low 0.953 | S. cerevisiae deletion strains, locus YDL040C, strain nat1, active compounds read low 0.994 | S. cerevisiae deletion strains, locus YDL074C, strain BRE1, active compounds read low 0.949 | S. cerevisiae deletion strains, locus YDL101C, strain DUN1, active compounds read low 0.959 | S. cerevisiae deletion strains, locus YDL134C, strain PPH21, active compounds read low 0.977 | S. cerevisiae deletion strains, locus YDL192W, strain arf1, active compounds read low 0.976 | S. cerevisiae deletion strains, locus YDR001C, strain nth1, active compounds read low 1.01 | S. cerevisiae deletion strains, locus YDR069C, strain doa4, active compounds read low 0.919 | S. cerevisiae deletion strains, locus YDR101C, strain arx1, active compounds read low 0.987 | S. cerevisiae deletion strains, locus YDR150W, strain NUM1, active compounds read low 0.966 | S. cerevisiae deletion strains, locus YDR159W, strain sac3, active compounds read low 0.965 | S. cerevisiae deletion strains, locus YDR162C, strain NBP2, active compounds read low 0.997 | S. cerevisiae deletion strains, locus YDR195W, strain ref2 0.977 | S. cerevisiae deletion strains, locus YDR297W, strain sur2, active compounds read low 0.989 | S. cerevisiae deletion strains, locus YDR318W, strain mcm21, active compounds read low 0.967 | S. cerevisiae deletion strains, locus YDR334W, strain swr1, active compounds read low 1 | S. cerevisiae deletion strains, locus YDR335W, strain msn5, active compounds read low 0.997 | S. cerevisiae deletion strains, locus YDR388W, active compounds read low 0.961 | S. cerevisiae deletion strains, locus YDR392W, strain spt3, active compounds read low 0.921 | S. cerevisiae deletion strains, locus YDR502C, strain sam2, active compounds read low 0.935 | S. cerevisiae deletion strains, locus YEL003W, strain gim4, active compounds read low 0.983 | S. cerevisiae deletion strains, locus YEL037C, strain rad23, active compounds read low 1.01 | S. cerevisiae deletion strains, locus YEL061C, strain CIN8 (second series), active compounds read low 1 | S. cerevisiae deletion strains, locus YEL061C, strain CIN8, active compounds read low 0.97 | S. cerevisiae deletion strains, locus YER015W, strain faa2, active compounds read low 0.983 | S. cerevisiae deletion strains, locus YER016W, strain bim1, active compounds read low 0.996 | S. cerevisiae deletion strains, locus YER110C, active compounds read low 0.975 | S. cerevisiae deletion strains, locus YER111C, strain swi4, active compounds read low 0.984 | S. cerevisiae deletion strains, locus YER155C, strain BEM2 (second series), active compounds read low 0.934 | S. cerevisiae deletion strains, locus YER155C, strain BEM2, active compounds read low 1.02 | S. cerevisiae deletion strains, locus YER167W, strain BCK2, active compounds read low 0.956 | S. cerevisiae deletion strains, locus YFR010W, strain ubp6, active compounds read low 0.978 | S. cerevisiae deletion strains, locus YGL078C, strain dbp3, active compounds read low 0.987 | S. cerevisiae deletion strains, locus YGL167C, strain pmr1, active compounds read low 1 | S. cerevisiae deletion strains, locus YGL173C, strain kem1, active compounds read low 0.97 | S. cerevisiae deletion strains, locus YGL227W, strain vid30, active compounds read low 1 | S. cerevisiae deletion strains, locus YGL240W, strain doc1, active compounds read low 0.949 | S. cerevisiae deletion strains, locus YGL248W, strain PDE1, active compounds read low 0.984 | S. cerevisiae deletion strains, locus YGL253W, strain hxk2, active compounds read low 1 | S. cerevisiae deletion strains, locus YGR135W, strain pre9, active compounds read low 0.941 | S. cerevisiae deletion strains, locus YGR252W, strain gcn5, active compounds read low 1.09 | S. cerevisiae deletion strains, locus YHR013C, strain ard1, active compounds read low 0.969 | S. cerevisiae deletion strains, locus YHR027C, strain rpn1, active compounds read low 0.998 | S. cerevisiae deletion strains, locus YHR030C, strain SLT2, active compounds read low 0.964 | S. cerevisiae deletion strains, locus YHR079C, strain IRE1 (second series), active compounds read low 0.979 | S. cerevisiae deletion strains, locus YHR094C, strain hxt1, active compounds read low 0.999 | S. cerevisiae deletion strains, locus YHR129C, strain ARP1, active compounds read low 0.952 | S. cerevisiae deletion strains, locus YHR142W, strain chs7, active compounds read low 1.02 | S. cerevisiae deletion strains, locus YHR200W, strain rpn10, active compounds read low 0.988 | S. cerevisiae deletion strains, locus YIL066C, strain RNR3, active compounds read low 0.943 | S. cerevisiae deletion strains, locus YIL073C, strain SPO22, active compounds read low 1.01 | S. cerevisiae deletion strains, locus YIL125W, strain kgd1, active compounds read low 0.997 | S. cerevisiae deletion strains, locus YIR030C, strain dcg1, active compounds read low 0.978 | S. cerevisiae deletion strains, locus YJL092W, strain hpr5, active compounds read low 1 | S. cerevisiae deletion strains, locus YJL095W, strain BCK1 (second series), active compounds read low 0.985 | S. cerevisiae deletion strains, locus YJL095W, strain BCK1, active compounds read low 0.882 | S. cerevisiae deletion strains, locus YJL115W, strain asf1, active compounds read low 1.01 | S. cerevisiae deletion strains, locus YJL129C, strain trk1, active compounds read low 1.02 | S. cerevisiae deletion strains, locus YJL134W, strain LCB3, active compounds read low 0.978 | S. cerevisiae deletion strains, locus YJL154C, strain vps35, active compounds read low 1.01 | S. cerevisiae deletion strains, locus YJL164C, strain tpk1, active compounds read low 0.977 | S. cerevisiae deletion strains, locus YJL166W, strain qcr8, active compounds read low 0.983 | S. cerevisiae deletion strains, locus YJL168C, strain set2, active compounds read low 0.983 | S. cerevisiae deletion strains, locus YJL187C, strain SWE1, active compounds read low 0.983 | S. cerevisiae deletion strains, locus YJR043C, strain POL32, active compounds read low 0.936 | S. cerevisiae deletion strains, locus YJR075W, strain HOC1, active compounds read low 0.96 | S. cerevisiae deletion strains, locus YKL068W, active compounds read low 0.965 | S. cerevisiae deletion strains, locus YKL160W, strain elf1, active compounds read low 0.979 | S. cerevisiae deletion strains, locus YKR001C, strain vps1, active compounds read low 0.952 | S. cerevisiae deletion strains, locus YKR026C, strain gcn3, active compounds read low 1.01 | S. cerevisiae deletion strains, locus YKR091W, strain srl3, active compounds read low 0.992 | S. cerevisiae deletion strains, locus YLL001W, strain dnm1, active compounds read low 0.98 | S. cerevisiae deletion strains, locus YLL026W, active compounds read low 0.996 | S. cerevisiae deletion strains, locus YLL041C, strain sdh2, active compounds read low 1.01 | S. cerevisiae deletion strains, locus YLR027C, strain aat2, active compounds read low 0.965 | S. cerevisiae deletion strains, locus YLR102C, strain apc9, active compounds read low 0.98 | S. cerevisiae deletion strains, locus YLR221C, strain rsa3, active compounds read low 0.957 | S. cerevisiae deletion strains, locus YLR258W, strain gsy2, active compounds read low 0.971 | S. cerevisiae deletion strains, locus YLR262C, strain YPT6 (second series), active compounds read low 0.949 | S. cerevisiae deletion strains, locus YLR262C, strain YPT6, active compounds read low 0.773 | S. cerevisiae deletion strains, locus YLR268W, strain sec22, active compounds read low 0.904 | S. cerevisiae deletion strains, locus YLR320W, strain mms22, active compounds read low 0.954 | S. cerevisiae deletion strains, locus YLR330W, strain CHS5, active compounds read low 0.979 | S. cerevisiae deletion strains, locus YLR342W, strain FKS1 (second series), active compounds read low 0.92 | S. cerevisiae deletion strains, locus YLR342W, strain FKS1, active compounds read low 0.968 | S. cerevisiae deletion strains, locus YLR357W, strain rsc2, active compounds read low 0.957 | S. cerevisiae deletion strains, locus YLR370C, strain arc18, active compounds read low 0.983 | S. cerevisiae deletion strains, locus YLR371W, strain rom2, active compounds read low 0.973 | S. cerevisiae deletion strains, locus YLR384C, strain iki3, active compounds read low 0.975 | S. cerevisiae deletion strains, locus YLR418C, strain cdc73, active compounds read low 0.974 | S. cerevisiae deletion strains, locus YML016C, strain PPZ1, active compounds read low 0.974 | S. cerevisiae deletion strains, locus YML032C, strain rad52, active compounds read low 0.94 | S. cerevisiae deletion strains, locus YML120C, strain ndi1, active compounds read low 0.989 | S. cerevisiae deletion strains, locus YML124C, strain tub3, active compounds read low 0.992 | S. cerevisiae deletion strains, locus YMR058W, strain fet3, active compounds read low 0.986 | S. cerevisiae deletion strains, locus YMR078C, strain ctf18, active compounds read low 0.989 | S. cerevisiae deletion strains, locus YMR125W, strain sto1, active compounds read low 0.969 | S. cerevisiae deletion strains, locus YMR129W, active compounds read low 0.981 | S. cerevisiae deletion strains, locus YMR205C, strain PFK2, active compounds read low 0.967 | S. cerevisiae deletion strains, locus YMR223W, strain ubp8, active compounds read low 0.957 | S. cerevisiae deletion strains, locus YMR231W, strain pep5, active compounds read low 0.993 | S. cerevisiae deletion strains, locus YMR263W, strain SAP30, active compounds read low 0.975 | S. cerevisiae deletion strains, locus YMR307W, strain GAS1, active compounds read low 1.09 | S. cerevisiae deletion strains, locus YNL067W, strain RPL9B, active compounds read low 0.964 | S. cerevisiae deletion strains, locus YNL071W, strain lat1, active compounds read low 1 | S. cerevisiae deletion strains, locus YNL153C, strain GIM3, active compounds read low 0.928 | S. cerevisiae deletion strains, locus YNL209W, strain ssb2, active compounds read low 0.982 | S. cerevisiae deletion strains, locus YNL233W, strain BNI4, active compounds read low 0.993 | S. cerevisiae deletion strains, locus YNL248C, strain rpa49, active compounds read low 0.91 | S. cerevisiae deletion strains, locus YNL250W, strain rad50, active compounds read low 0.966 | S. cerevisiae deletion strains, locus YNL271C, strain bni1, active compounds read low 0.987 | S. cerevisiae deletion strains, locus YNL298W, strain CLA4, active compounds read low 0.972 | S. cerevisiae deletion strains, locus YNL307C, strain MCK1, active compounds read low 0.982 | S. cerevisiae deletion strains, locus YNL322C, strain KRE1 (second series), active compounds read low 0.978 | S. cerevisiae deletion strains, locus YNR049C, strain mso1, active compounds read low 0.994 | S. cerevisiae deletion strains, locus YNR052C, strain pop2, active compounds read low 0.966 | S. cerevisiae deletion strains, locus YOL012C, strain htz1 0.792 | S. cerevisiae deletion strains, locus YOL147C, strain pex11, active compounds read low 0.986 | S. cerevisiae deletion strains, locus YOR001W, strain rrp6, active compounds read low 0.954 | S. cerevisiae deletion strains, locus YOR061W, strain CKA2, active compounds read low 0.932 | S. cerevisiae deletion strains, locus YOR069W, strain VPS5, active compounds read low 0.977 | S. cerevisiae deletion strains, locus YOR070C, strain gyp1, active compounds read low 0.966 | S. cerevisiae deletion strains, locus YOR080W, strain dia2, active compounds read low 0.978 | S. cerevisiae deletion strains, locus YOR083W, strain WHI5, active compounds read low 1 | S. cerevisiae deletion strains, locus YOR106W, strain vam3, active compounds read low 0.973 | S. cerevisiae deletion strains, locus YOR136W, strain idh2, active compounds read low 0.986 | S. cerevisiae deletion strains, locus YOR144C, strain elg1, active compounds read low 0.992 | S. cerevisiae deletion strains, locus YOR184W, strain ser1, active compounds read low 0.977 | S. cerevisiae deletion strains, locus YOR265W, strain rbl2, active compounds read low 0.981 | S. cerevisiae deletion strains, locus YOR270C, strain vph1, active compounds read low 0.921 | S. cerevisiae deletion strains, locus YOR290C, strain snf2, active compounds read low 0.967 | S. cerevisiae deletion strains, locus YOR316C, strain cot1, active compounds read low 0.974 | S. cerevisiae deletion strains, locus YPL051W, strain arl3, active compounds read low 0.923 | S. cerevisiae deletion strains, locus YPL078C, strain atp4, active compounds read low 0.992 | S. cerevisiae deletion strains, locus YPL106C, strain sse1, active compounds read low 0.966 | S. cerevisiae deletion strains, locus YPL240C, strain hsp82, active compounds read low 0.995 | S. cerevisiae deletion strains, locus YPL241C, strain CIN2, active compounds read low 0.995 | S. cerevisiae deletion strains, locus YPR119W, strain clb2, active compounds read low 0.99 | S. cerevisiae deletion strains, locus YPR141C, strain kar3, active compounds read low 0.967 | S. cerevisiae deletion strains, locus YPR163C, strain tif3, active compounds read low 0.994 | S. cerevisiae deletion strains, locus YPR167C, strain met16, active compounds read low 0.976 | S. cerevisiae deletion strains, strain wtn01, active compounds read low 0.969 | S. cerevisiae strains, strain wild type, active compounds read low 0.965
